# DUSP3 inh = blocks the human dual specificity phosphatase VHR1 | recombinant VHR phosphatase, colorimetric substrate read-out | 50,000 compounds, 0.7% hits | inhibition, % at 20 µM | AID 1992 | P51452; in the data active means inhibition above about 60%
# Target sequence (P51452 whole entry, looked up): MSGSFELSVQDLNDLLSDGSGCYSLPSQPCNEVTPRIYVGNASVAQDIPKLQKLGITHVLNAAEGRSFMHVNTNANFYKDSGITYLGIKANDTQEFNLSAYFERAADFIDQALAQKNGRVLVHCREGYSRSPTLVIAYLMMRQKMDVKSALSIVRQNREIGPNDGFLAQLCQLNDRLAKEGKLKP
# * = called active by the depositor. The sample as a whole holds a higher share of hits than the screen did.
SMILES,DUSP3 inh
COc1cccc(N(CC(=O)Nc2cc(C)ccc2C)S(=O)(=O)c2ccccc2)c1,-6
O=C1CC(c2ccccc2)CC2=C1C(c1ccc(F)c(F)c1)Nc1ccccc1N2 (centres undefined),104*
CCC(=O)N1c2ccccc2NC2=C(C(=O)CC(c3ccccc3)C2)C1c1ccc(OC)cc1 (centres undefined),103*
O=C(Nc1ccc(Br)cc1)C1C(c2ccccc2)=C1c1ccccc1,-11
Cn1ccnc1SCC(=O)N1c2ccccc2-c2c(ssc2=S)C1(C)C,37
C(=N\n1cnnc1)/c1cccc(OCCOc2ccc(C3CCCCC3)cc2)c1,104*
O=[N+]([O-])c1ccc(Cl)cc1NCc1ccccc1,5
O=C1CC(=O)N(c2ccccc2)C(=S)N1,4
CC(C)c1ccc(N2C(=O)NC(=O)/C(=C/c3ccc(Br)o3)C2=O)cc1,82*
CCCc1ccc(OCC(=O)Nc2ccc(N3CCOCC3)cc2)cc1,-35
CC(C)c1ccc(N2C(=O)NC(=O)/C(=C/c3ccc([N+](=O)[O-])o3)C2=O)cc1,85*
Cc1ccc(S(=O)(=O)NC(=O)N2CCN(c3ccc(F)cc3)CC2)cc1,-6
CCCOC(=O)c1ccc(NC(=O)COc2ccc(OC)cc2)cc1,-14
CCOC(=O)c1c(NC(=O)c2cccc(C)c2)sc(C(=O)Nc2ccccc2F)c1C,-8
COc1cc(C(=S)N2CCOCC2)cc(Br)c1O,-9
Cc1cc(=O)oc2cc(OC/C(=N\O)c3ccc(Cl)cc3)c(Cl)cc12,106*
COc1ccc(-c2ccc(/C=C3/C(=O)NC(=O)N(c4ccccc4)C3=O)o2)c([N+](=O)[O-])c1,81*
Cc1cccc(C)c1NC(=O)CCCOc1ccccc1,-5
COC(=O)C1=C(C)NC(=O)CC1c1ccc(F)c(Br)c1 (centres undefined),-13
CCOC(=O)c1c(NC(=O)c2ccc(OC)c(OC)c2)sc(C(=O)N(CC)CC)c1C,-6
O=C1N=c2ccccc2=C1c1sc(=S)n(Cc2ccco2)c1O,5
Cc1ccc(N2NC(=O)/C(=C/c3ccc(C)c([N+](=O)[O-])c3)C2=O)cc1Cl,-13
CC(=O)NC1=NC(=O)/C(=C\c2ccc(-c3ccc(C(=O)O)cc3)o2)S1,7
Cc1ccc(S(=O)(=O)Oc2ccc(Nc3ccccc3)cc2)cc1,0
COc1ccc(C2CC(=O)C3=C(C2)Nc2ccccc2NC3c2ccccc2OCc2ccccc2)cc1OC (centres undefined),98*
SMILES,DUSP3 inh
Cc1cc(NC(=O)c2cccc([N+](=O)[O-])c2)ccc1-c1cc2ccccc2oc1=O,-13
Cc1cc(/C=N/NC(N)=S)c(C)n1-c1cccc([N+](=O)[O-])c1,9
CCOc1cc(C=C2C(=O)NC(=S)NC2=O)ccc1OCCOCCOc1ccc(C)cc1,0
O=C1C=CC(=O)C(/C(=C/NCc2ccccc2)[N+](=O)[O-])=C1,86*
O=C(O)CC(Cc1ccc(Br)cc1)C(=O)O (centres undefined),-11
O=S(=O)(c1cccc2cccnc12)N1CCN(C/C=C/c2ccccc2)CC1,-12
O=C1CC(c2ccccc2)CC2=C1C(c1ccco1)Nc1ccccc1N2 (centres undefined),7
CC(=O)Nc1nonc1-c1nc2ccccc2n1Cc1ccccc1,-2
COc1ccc(N2C(=O)NC(=O)/C(=C/c3ccc(-c4cccc(Cl)c4)o3)C2=O)cc1,6
N#Cc1c(N)sc2c1CCCCCC2,18
O=C(/C=C/c1ccco1)Nc1ccc(S(=O)(=O)Nc2nccs2)cc1,-3
COc1cccc(C2NC(=O)N(C)C(C)=C2C(=O)OC(C)C)c1OC (centres undefined),8
COc1ccc(C2CC(=O)C3=C(C2)Nc2ccccc2N(C(C)=O)C3c2ccc(OC)c(OC)c2)cc1 (centres undefined),0
O=C(O)c1ccccc1C(=O)c1ccc(Cl)c(N2C(=O)C3CC=CCC3C2=O)c1 (centres undefined),-16
Cc1cccc(NC(=O)C2C(c3ccccc3)C2(Cl)Cl)c1C (centres undefined),-11
Cc1ccccc1OC(=O)COc1ccc(Cl)cc1Cl,116*
Cc1nc(NC(=O)c2ccccc2)sc1-c1csc(Nc2cccc(C(=O)O)c2)n1,-8
Cc1c(N=Cc2cccc(Cl)c2)cccc1[N+](=O)[O-],-5
COc1ccc2c(c1OC)C(=O)N(c1ccc(Cl)c(Cl)c1)C2=O,-7
COc1ccccc1C(NC(=O)Cc1ccccc1)c1c(OC(C)=O)ccc2ccccc12 (centres undefined),12
CCCOC(=O)c1ccc(NC(=O)CCC(=O)OC)cc1,-5
Cc1ccc(NC(=O)C2C3C4CCC(C4)C23)cc1 (centres undefined),-22
CCOC(=O)c1ccc(N2C(=O)C=CC2=O)cc1,49
Cc1c(C=O)c2ccccc2n1Cc1ccccc1Cl,-4
CCCCCOC(=O)C1=C(C)NC(=O)NC1c1ccccc1Cl (centres undefined),-21

# Screens from PubChem BioAssay.
